The values that follow come from PubChem BioAssay (NCATS).

Results filed as inconclusive are left out. The source made the active and inactive calls. The call rests on the fitted dose curve; in most records, active means well fitted cell-killing curve with a large enough effect; inconclusive means small, poorly fitted or top-dose-only effect, or effect the other way; inactive means flat fitted curve, though single readings scatter.
On the % scale 0 is the no-effect control and ±100 the full control effect; potency means the concentration at half of the fitted maximal effect.

This assay is described as follows: qHTS for Inhibitors of ATXN expression: Validation of Cytotoxic Assay (AID 588349). To be noted: cytotoxicity counter-screen for ATXN expression inhibitors, cell viability; series mostly up to 57.1 µM; activity change, negative = cytotoxicity: at the top concentration. An excerpt:
Spinocerebellar ataxia type 2 (SCA2) is a multisystem neurodegenerative disease caused by a dominantly-acting mutation leading to expansion of a polyQ domain in the ataxin-2 protein (ATXN2). SCA2 patients develop progressive ataxia and later lose function in other neuronal systems. Prominent parkinsonian signs develop in some patients. Similar to many neurodegenerative disorders, no symptomatic or disease-modifying treatments are known.
The primary objective of project is to identify compounds inhibiting ATXN2 expression and to test them for efficacy in SCA2 mouse models. To this end, in a collaboration between Dr. Daniel Scoles and scientists at NCGC, a cell-based assay adapted to high-throughput screening has been developed to screen the NIH Molecular Libraries Small Molecule Repository (MLSMR). Confirmed qHTS active compounds will be tested for toxicity against the human neuron-like SH-SY5Y cell line. This line is the parental cell type used to generate the transgenic line used in the primary assay, and so should provide an isogenic control to test the inherent toxicity of qHTS actives.
NIH Chemical Genomics Center [NCGC]
NIH Molecular Libraries Probe Centers Network [MLPCN]
Assay Submitter (PI): Stefan Pulst and Daniel Scoles, University of Utah
HEK293 cultured cells will be dosed with titrated compounds and incubated for 72 hr at 37 degrees C. Toxicity will be assessed using the CellTiter Glo kit (Promega), which uses intracellular ATP concentration as a viability marker.
Background: Quantitative high-throughput screening tests each substance at several concentrations.
Take `Cc1cccc(C)c1NC1=NCCCS1`: the “activity change, negative = cytotoxicity” value is -14.9% (inactive).
On the same count and under the same terms, the same measure for `NCC(CC(=O)O)c1ccc(Cl)cc1` (centres undefined): -13.1% (inactive); for `CCCC(C)(COC(N)=O)COC(=O)NC(C)C` (centres undefined): 2.95% (inactive).
As for `c1ccc2c(c1)OCC(C1=NCCN1)O2` (centres undefined), the Potency is 22.4 µM (active).
On to `CC(=O)[C@H]1CC[C@H]2[C@@H]3CC[C@H]4C[C@](C)(O)CC[C@]4(C)[C@H]3CC[C@]12C`, for which the “activity change, negative = cytotoxicity” value is -2.89% (inactive).
For `Fc1ccc(C(OCCN2CCN(CCCc3ccccc3)CC2)c2ccc(F)cc2)cc1`, the Potency is 35.5 µM (active).
As to `O=C1NCN(c2ccccc2)C12CCN(CC1COc3ccccc3O1)CC2` (centres undefined), the “activity change, negative = cytotoxicity” value is -11.7% (inactive).
Same read-out and setting: the same measure for `CC(C)=CCOc1c2occc2cc2ccc(=O)oc12`: -8.68% (inactive); for `COc1ccc(C(CN(C)C)C2(O)CCCCC2)cc1` (centres undefined): -17.8% (inactive).
For `N#CC(C#N)=Cc1ccc(O)c(O)c1`, the “activity change, negative = cytotoxicity” value is -15.7% (inactive).
The same measure, in the same setting: under `CC(=O)[C@H]1CC[C@H]2[C@@H]3CC[C@H]4C[C@H](O)CC[C@]4(C)[C@H]3C(=O)C[C@]12C` stands -9.47% (inactive); under `CCCN1CCC[C@@H]2Cc3nc(N)ncc3C[C@H]21`, 0.821% (inactive).
Take `CNCCC(Oc1ccc(C(F)(F)F)cc1)c1ccccc1` (centres undefined): the Potency was 28.2 µM (active).
On to `CC(O)(CS(=O)(=O)c1ccc(F)cc1)C(=O)Nc1ccc(C#N)c(C(F)(F)F)c1` (centres undefined), for which the “activity change, negative = cytotoxicity” value is -9.14% (inactive).
For the compound `NN=C(N)N`, the Potency result was “inactive”.
Regarding `NCC(O)c1ccc(O)cc1` (centres undefined), the “activity change, negative = cytotoxicity” value is -13.9% (inactive).
With `Cc1cc2c(C(C)C)c(O)c(O)c(C=O)c2c(O)c1-c1c(C)cc2c(C(C)C)c(O)c(O)c(C=O)c2c1O`, the Potency was 10 µM (active).
As to `Nc1ccncc1`, the “activity change, negative = cytotoxicity” value is -16% (inactive).
For `CCCN1CCC[C@@H]2Cc3[nH]ncc3C[C@H]21`, the Potency entry was “inactive”.
`COc1ccccc1N1CCNCC1`: the “activity change, negative = cytotoxicity” value was -24.1% (inactive).
On the same count and under the same terms, under `Cc1ncc(CNC(=O)N(CCCl)N=O)c(N)n1` stands -3.9% (inactive); under `c1ccc(C2CC2)c(OCC2=NCCN2)c1`, -13.9% (inactive); under `CCC1(C2=NCCN2)Cc2ccccc2O1` (centres undefined), -6.98% (inactive).
The same measure, in the same setting: under `NCC1(CC(=O)O)CCCCC1` stands -5.21% (inactive); under `O=c1[nH]c2ccccc2n1C1CCN(CCCC(c2ccc(F)cc2)c2ccc(F)cc2)CC1`, -4.18% (inactive).
Same read-out and setting: under `CC[C@@H](CO)NC(=O)[C@@H]1C=C2c3cccc4[nH]cc(c34)C[C@H]2N(C)C1` stands -7.92% (inactive); under `Cc1cccc(C)c1NC(=O)CN1CCCC1=O`, -6.98% (inactive).
For `CC(C)NCC(O)c1ccc(O)c(O)c1` (centres undefined), the “activity change, negative = cytotoxicity” value is -22.8% (inactive).
The same measure, in the same setting: under `CNCC(O)c1ccc(O)cc1` (centres undefined) stands -5.89% (inactive).
